From PubChem BioAssay AID1159580 (chemical genetic matrix, 2015)
“And” between values parts separate entries of the source, which are not always exact repeats. Identical values can stand only once. About 2,000 (36%) of roughly 5,500 compounds were called active. About 18% were inconclusive and are not listed. Rule as the data show it: active = normalized growth mostly below about 0.91 (no sharp cut-off); inconclusive = no clear call, values can overlap the other calls; inactive = mostly above about 0.92. The list shows a part of the results.

Assay: chemical genetic growth profiling, strain panel (AID 1159580);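 also: tested at 20 µM; growth read once vehicle control cultures reached saturation at 30 °C; 1 = growth at the plate median or of vehicle wells; lower values mean less growth of the strain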
Details: S. cerevisiae deletion strains, growth OD

Measured: normalized growth

O=C(O)c1cc2cc(F)ccc2[nH]1
inactive: locus YAL013W, strain DEP1, stronger effect = lower value 1 | locus YAL021C, strain ccr4, stronger effect = lower value 0.961 | locus YAL026C, strain drs2, stronger effect = lower value 0.992 | locus YAL030W, strain snc1, stronger effect = lower value 0.998 | locus YAL040C, strain CLN3, stronger effect = lower value 0.969 | locus YBL061C, strain skt5, stronger effect = lower value 0.99 | locus YBR009C, strain hhf1, stronger effect = lower value 1.01 | locus YBR021W, strain FUR4, stronger effect = lower value 0.99 | locus YBR023C, strain chs3, stronger effect = lower value 0.996 | locus YBR171W, strain sec66, stronger effect = lower value 0.97 | locus YBR229C, strain ROT2, stronger effect = lower value 0.982 | locus YBR231C, strain swc5, stronger effect = lower value 0.991 | locus YBR279W, strain paf1, stronger effect = lower value 0.976 | locus YCL011C, strain gbp2, stronger effect = lower value 0.975 | locus YCL016C, strain dcc1, stronger effect = lower value 0.994 | locus YCL029C, strain bik1, stronger effect = lower value 1.02 | locus YCL061C, strain MRC1 (second series), stronger effect = lower value 0.99 | locus YCL061C, strain MRC1, stronger effect = lower value 0.971 | locus YCL069W, strain vba3, stronger effect = lower value 0.975 | locus YCR088W, strain abp1, stronger effect = lower value 0.971 | locus YDL005C, strain med2, stronger effect = lower value 0.97 | locus YDL035C, strain GPR1, stronger effect = lower value 1.02 | locus YDL040C, strain nat1, stronger effect = lower value 0.979 | locus YDL074C, strain BRE1, stronger effect = lower value 1.03 | locus YDL101C, strain DUN1, stronger effect = lower value 1.02 | locus YDL134C, strain PPH21, stronger effect = lower value 1.01 | locus YDL185W, strain tfp1, stronger effect = lower value 1.01 | locus YDL192W, strain arf1, stronger effect = lower value 1.02 | locus YDR001C, strain nth1, stronger effect = lower value 0.978 | locus YDR069C, strain doa4, stronger effect = lower value 1 | locus YDR101C, strain arx1, stronger effect = lower value 1.01 | locus YDR137W, strain rgp1, stronger effect = lower value 0.968 | locus YDR150W, strain NUM1, stronger effect = lower value 1.01 | locus YDR159W, strain sac3, stronger effect = lower value 0.995 | locus YDR162C, strain NBP2, stronger effect = lower value 1.02 | locus YDR195W, strain ref2 0.966 | locus YDR297W, strain sur2, stronger effect = lower value 0.975 | locus YDR318W, strain mcm21, stronger effect = lower value 1.02 | locus YDR334W, strain swr1, stronger effect = lower value 0.945 | locus YDR335W, strain msn5, stronger effect = lower value 0.99 | locus YDR388W, stronger effect = lower value 1.01 | locus YDR392W, strain spt3, stronger effect = lower value 0.933 | locus YDR502C, strain sam2, stronger effect = lower value 1.02 | locus YEL003W, strain gim4, stronger effect = lower value 0.978 | locus YEL037C, strain rad23, stronger effect = lower value 0.981 | locus YEL061C, strain CIN8 (second series), stronger effect = lower value 0.979 | locus YEL061C, strain CIN8, stronger effect = lower value 1.01 | locus YER002W, strain NOP16, stronger effect = lower value 0.966 | locus YER015W, strain faa2, stronger effect = lower value 0.981 | locus YER016W, strain bim1, stronger effect = lower value 0.994 | locus YER110C, stronger effect = lower value 1.02 | locus YER111C, strain swi4, stronger effect = lower value 1.01 | locus YER155C, strain BEM2 (second series), stronger effect = lower value 0.993 | locus YER155C, strain BEM2, stronger effect = lower value 1 | locus YER167W, strain BCK2, stronger effect = lower value 1.01 | locus YFR010W, strain ubp6, stronger effect = lower value 0.978 | locus YGL078C, strain dbp3, stronger effect = lower value 1.01 | locus YGL086W, strain mad1, stronger effect = lower value 1.02 | locus YGL167C, strain pmr1, stronger effect = lower value 0.982 | locus YGL173C, strain kem1, stronger effect = lower value 0.987 | locus YGL227W, strain vid30, stronger effect = lower value 0.989 | locus YGL240W, strain doc1, stronger effect = lower value 1.01 | locus YGL248W, strain PDE1, stronger effect = lower value 1.01 | locus YGL253W, strain hxk2, stronger effect = lower value 1 | locus YGR078C, strain PAC10, stronger effect = lower value 0.984 | locus YGR135W, strain pre9, stronger effect = lower value 1.02 | locus YGR229C, strain SMI1, stronger effect = lower value 1.01 | locus YGR252W, strain gcn5, stronger effect = lower value 1.03 | locus YHR013C, strain ard1, stronger effect = lower value 0.99 | locus YHR027C, strain rpn1, stronger effect = lower value 0.977 | locus YHR030C, strain SLT2, stronger effect = lower value 1.01 and 1.02 | locus YHR079C, strain IRE1 (second series), stronger effect = lower value 1.02 | locus YHR079C, strain IRE1, stronger effect = lower value 0.988 | locus YHR094C, strain hxt1, stronger effect = lower value 1.02 | locus YHR129C, strain ARP1, stronger effect = lower value 1 | locus YHR142W, strain chs7, stronger effect = lower value 0.949 | locus YHR200W, strain rpn10, stronger effect = lower value 1.03 | locus YIL066C, strain RNR3, stronger effect = lower value 1.01 | locus YIL073C, strain SPO22, stronger effect = lower value 1.09 | locus YIL125W, strain kgd1, stronger effect = lower value 1.01 | locus YIR030C, strain dcg1, stronger effect = lower value 1.02 | locus YJL092W, strain hpr5, stronger effect = lower value 0.968 | locus YJL095W, strain BCK1 (second series), stronger effect = lower value 0.987 | locus YJL095W, strain BCK1, stronger effect = lower value 1.01 and 0.997 | locus YJL115W, strain asf1, stronger effect = lower value 0.962 | locus YJL129C, strain trk1, stronger effect = lower value 0.979 | locus YJL134W, strain LCB3, stronger effect = lower value 1.01 | locus YJL154C, strain vps35, stronger effect = lower value 0.967 | locus YJL164C, strain tpk1, stronger effect = lower value 0.972 | locus YJL166W, strain qcr8, stronger effect = lower value 1 | locus YJL168C, strain set2, stronger effect = lower value 1.02 | locus YJL187C, strain SWE1 (second series), stronger effect = lower value 1.01 | locus YJL187C, strain SWE1, stronger effect = lower value 0.981 | locus YJR043C, strain POL32, stronger effect = lower value 1.01 | locus YJR066W, strain TOR1, stronger effect = lower value 0.93
